Among the data in PubChem BioAssay (Tox21) are Potency values, retold here.

Where “and” joins values, the source holds several entries; their conditions need not be identical. Identical values can stand only once. Results filed as inconclusive are left out. Where a call stands in place of a potency, no number is given. Calls of active or inactive are those of the source. Calls follow the shape of the dose curve; as a rule, active = well fitted cell-killing curve with a large enough effect in the repeat runs; inconclusive = weak or mixed curves, or effect the other way; inactive = no such curve, though single readings can be large or run the other way.
Potency is read from the fitted curve at half-maximal effect.

The experiment can be described thus: Caspase-3/7 induction in CHO-K1 cells by small molecules, qHTS cell viability counter screen (AID 1346979). Also: nearly all actives have a fitted effect of over 35% in size. Conditions: CellTiter-Fluor fluorescence, 17 h; series mostly up to 92.4 µM. The source says:
National Center for Advancing Translational Sciences [NCATS]
NIH Chemical Genomics Center [NCGC]
U.S. Environmental Protection Agency [EPA]
National Institutes of Environmental Health Sciences [NIEHS]
National Toxicology Program [NTP]
U.S. Food and Drug Administration [FDA]
Apoptosis is a process of programmed cell death and plays a central role in the development of multicellular organisms. It is a highly regulated process and induces cell death by activating caspases, which are the members of cysteine aspartic acid-specific protease (caspase) family. Caspases involved in apoptosis are classified by their mechanism of action as initiator caspases (caspase-2, -8, -9 and -10) and executioner caspases (caspase-3, -6, and -7). Inhibition of apoptosis results in number of cancers, autoimmune diseases, inflammatory diseases and viral infection. To identify small molecule compounds that induce apoptosis, a homogeneous, luminescent Caspase-Glo 3/7 assay was used. Wild type CHO-K1 cells were used to screen Tox21 libraries for identifying caspase-3/7 activity inducers. Also cytotoxicity of the compounds was tested in parallel by measuring the cell viability using CellTiter-Fluor assay system in the same wells.
Tox21 Assay Protocol Summary:
CHO-K1 cells were dispensed at 1,500 per well in 5uL of culture medium into white solid bottom 1536-well plates (Corning Life Sciences, Corning, NY) using a Multidrop Combi (Thermo Scientific, Waltham, MA) dispenser. The assay plates were incubated at 37 C and 5% CO2 for 5hr, and then 23nL of compounds dissolved in DMSO and positive control were transferred using a Pintool station (Wako, San Diego, CA). The assay plates were incubated at 37C and 5% CO2 for 17hr. For cytotoxicity read, after 16hr incubation at 37C, 1uL CellTiter-Fluor reagent (Promega Corporation, Madison, WI) was added to each well of the assay plates using Flying Reagent Dispenser (FRD, Aurora Discovery, San Diego, CA). After 1hr incubation at 37C and 5% CO2, the fluorescence signal was quantified using a ViewLux plate reader (PerkinElmer, Shelton, CT).
(In qHTS, concentration-response curves come from the screen itself.)
For `CCN(CC)C(=O)/C(Cl)=C(\C)OP(=O)(OC)OC`, the Potency entry was “inactive”.
For the molecule `O=C(O)C(F)(F)C(F)(F)C(F)(F)C(F)(F)C(F)(F)C(F)(F)C(F)(F)F`, the Potency entry was “inactive”.
In the case of `CC(C)N(C(=O)SCC(Cl)=C(Cl)Cl)C(C)C`, the Potency entry is “inactive”.
The value for `CCN(CC)N=O` was “inactive”.
Consider `COc1ccc(C(CN(C)C)C2(O)CCCCC2)cc1` (stereo not given), for which the Potency entry was “inactive”.
The value for `Nc1ccc(Cl)c(Cl)c1` was “inactive”; that for `C#CCOS(=O)OC1CCCCC1Oc1ccc(C(C)(C)C)cc1` (stereo not given) was 1.94 µM (active) and 1.93 µM (active).
For the molecule `CC(C)c1ccc(CO)cc1`, the Potency entry is “inactive”.
Take `CCOP(=S)(OCC)O/N=C(\C#N)c1ccccc1`: the Potency entry is “inactive”.
As to `Oc1c(Cl)c(Cl)c(Cl)c(Cl)c1Cl`, the Potency result is “inactive”.
On to `CCC(C)(c1ccc(O)cc1)c1ccc(O)cc1`, for which the Potency is 61.1 µM (active).
As to `CCCCCCCCOC(=O)c1ccccc1C(=O)OCCCCCCCC`, the Potency result is “inactive”.
In the case of `CCCCN(CC)c1c([N+](=O)[O-])cc(C(F)(F)F)cc1[N+](=O)[O-]`, the Potency entry is “inactive”.
Then `Nc1c(Cl)cc([N+](=O)[O-])cc1Cl`, with “inactive”; and `C=C(C)[C@H]1Cc2c(ccc3c2O[C@@H]2COc4cc(OC)c(OC)cc4[C@@H]2C3=O)O1`, with 175 nM (active) and 770 nM (active) and 7.5 µM (active); and `O=C1C=CC(=O)C=C1`, with “inactive”.
The value for `CCCCCCCCC(=O)NCc1ccc(O)c(OC)c1` was “inactive”.
For `O=C(Nc1ccc(Br)cc1)c1cc(Br)cc(Br)c1O`, the Potency was 17.2 µM (active) and 15.4 µM (active).
Turning to `O=c1oc2ccccc2c(O)c1C(CC(O)c1ccc(-c2ccc(Br)cc2)cc1)c1ccccc1` (stereo not given), the Potency result is “inactive”.
The value for `Clc1nc(Cl)nc(Cl)n1` was “inactive”.
Consider `C1=Cc2cccc3cccc1c23`, for which the Potency result is “inactive”.
Turning to `CCOC(=S)S`, the Potency is 61.1 µM (active) and 23.1 µM (active).
As for `C[C@]12CCC(=O)C(O)=C1CC[C@@H]1[C@@H]2CC[C@]2(C)C(=O)CC[C@@H]12`, the Potency entry was “inactive”.
On to `Nc1ccncc1`, for which the Potency result was “inactive”.
Then `CN(C)c1ccc(C(=O)c2ccc(N(C)C)cc2)cc1`, with 24.3 µM (active); and `COP(=S)(OC)Oc1cc(Cl)c(Cl)cc1Cl`, with “inactive”; and `CC(C)NC(C)C`, with “inactive”.
Consider `c1nc[nH]n1`, for which the Potency entry is “inactive”.
In the case of `CCOCN(C(=O)CCl)c1c(C)cccc1CC`, the Potency was 57.7 µM (active).
For the molecule `O=C(CCl)c1ccccc1`, the Potency is 68.6 µM (active).
The value for `N[C@@H](Cc1ccc(N(CCCl)CCCl)cc1)C(=O)O` was 29.4 µM (active) and 26.6 µM (active).
For `Cc1cc(Cl)ccc1OCCCC(=O)O`, the Potency result was “inactive”.
Consider `c1ccc(N=Nc2ccccc2)cc1`, for which the Potency entry is “inactive”.
Then `C=CC(=O)OCCO`, with 55.3 µM (active); and `c1ccc(NNc2ccccc2)cc1`, with “inactive”; and `CCc1cccc(CC)c1N(COC)C(=O)CCl`, with 16.7 µM (active).
Consider `Cc1ccccc1[N+](=O)[O-]`, for which the Potency result is “inactive”.
Turning to `CNC(=O)Oc1cccc2c1OC(C)(C)O2`, the Potency entry was “inactive”.
As for `S=C1NCCN1`, the Potency result was “inactive”.
The value for `CC(O)CCO` (stereo not given) was “inactive”.
